Bioassay records (PubChem BioAssay)
In the library only some 3.5% were active in any assay of this set; here they are far more common.
LEDGF integ inh: blocks HIV-1 LEDGF/p75-dependent DNA integration; 0.64% of 370,000 active; TR-FRET IN-LEDGF/p75 DNA integration, Eu/Cy5; inhibition, % at 3.7 µM;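 active = inhibition above the screen-wide mean plus 3 SD, cut at about 13% in these data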;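 also: signal is the Cy5 over europium emission ratio at 671 and 618 nm; 0% = plate median of compound wells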
PG9 Ab binder: small molecules binding HIV-1 gp120 antibody PG9 | AID 624416 | inhibition, % at 6.7 µM | 0.43% of 360,000 active | TR-FRET gp120-PG9 antibody binding; in the data active = inhibition above about 8.5%
MBD2 DNA inh: inhibitors of human MBD2 binding to methylated oligonucleotide; 0.31% of 370,000 active; inhibition, % at 4.4 µM; TR-FRET; Q9UBB5; AID 686964; in the data active = inhibition above about 13%
Target sequence (Q9UBB5 whole entry, looked up): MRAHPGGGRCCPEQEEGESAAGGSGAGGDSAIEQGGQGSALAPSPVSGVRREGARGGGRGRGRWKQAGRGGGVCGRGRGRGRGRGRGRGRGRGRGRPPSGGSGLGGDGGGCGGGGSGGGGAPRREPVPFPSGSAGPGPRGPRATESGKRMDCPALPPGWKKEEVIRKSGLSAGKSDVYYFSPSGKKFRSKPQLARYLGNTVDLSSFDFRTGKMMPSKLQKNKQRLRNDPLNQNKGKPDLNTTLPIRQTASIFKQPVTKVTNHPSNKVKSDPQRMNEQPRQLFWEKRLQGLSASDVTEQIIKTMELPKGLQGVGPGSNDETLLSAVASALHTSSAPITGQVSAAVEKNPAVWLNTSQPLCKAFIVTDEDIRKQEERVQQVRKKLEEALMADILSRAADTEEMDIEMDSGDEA
DNMT1 block: DNMT1 (human) enzyme inhibition. P26358. DNMT1 molecular beacon, Hinp1I cleavage, fluorescence. inhibition (reported as % activation of signal), % at 10 µM. 0.83% of 360,000 active; in the data active = inhibition above about 50%
UHRF1 binding: blocks human UHRF1 binding to methylated DNA. AID 687016. Q96T88. UHRF1 binding to methylated oligo, TR-FRET. inhibition, % at 4.4 µM. 0.75% of 370,000 active; in the data active = inhibition above about 21%;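 also: UHRF1 SRA domain binding a hemimethylated CpG hairpin DNA probe; 0% = median of test compound wells and 100% = reference inhibitor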
rCAG RNA binder: r(CAG) repeat RNA binding | TO-PRO-1 dye displacement fluorescence | 1.3% of 370,000 active | inhibition, % at 3 µM;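 active = inhibition above the plate cutoff, the mean of all test compounds on that plate plus 3 SD, cut at about 35% in these data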;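 also: 0% = DMSO alone and 100% = 100 µM mitoxantrone as full dye displacement; higher means more dye released from RNA so lower well fluorescence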
rCAG binder conf: r(CAG) RNA repeat binding, confirmation; shares compounds with rCAG RNA binder; TO-PRO-1 dye displacement fluorescence; inhibition, % at 3 µM; 70% of 4,300 active; AID 652065;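 active = inhibition above a per-plate cutoff, the mean inhibition of sample wells plus 3 SD, cut at about 35% in these data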;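 also: loss of TO-PRO-1 fluorescence as compound displaces dye from 1x1 AA loop RNA; 0% = DMSO only wells and 100% = 100 µM mitoxantrone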
dCAG dye counter: counter-screen for rCAG RNA binders: DNA CAG dye complex inhibitors; shares compounds with rCAG RNA binder; d(CAG) DNA oligo TO-PRO-1 dye displacement, fluorescence; inhibition, % at 3 µM; 94% of 4,300 active; AID 652068;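 active = inhibition above its plate's cutoff, the mean test-well inhibition plus 3 SD, cut at about 4.8% in these data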;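 also: 0% = DNA dye mix with DMSO and 100% = 100 µM mitoxantrone; hits displace the dye from DNA and so lower well fluorescence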
dCAG dye DR: DNA CAG dye complex inhibition, dose response counter-screen | shares compounds with rCAG RNA binder | DNA CAG/GTC duplex TO-PRO-1 dye displacement fluorescence | IC50, µM | 20% of 250 active | AID 686960; in the data active = IC50 below about 10 µM
The depositor's hits bear a star; i = inactive; x = no result given.

SMILES | LEDGF integ inh | PG9 Ab binder | MBD2 DNA inh | DNMT1 block | UHRF1 binding | rCAG RNA binder | rCAG binder conf | dCAG dye counter | others
CC(C)C[C@@H]1O[C@H](C(C)C)Cc2[nH][nH]c(=O)c21 | -2 | -1 | 2 | x | -5 | -1 | x | x
Cc1cc(NS(=O)(=O)c2ccc(NC(=O)/C=C/c3ccc(Br)cc3)cc2)no1 | -1 | -1 | 0 | 1 | 0 | 68* | 62* | 29*
C=CCn1c(CSCc2ccc(Cl)cc2Cl)nnc1SCC(=O)Nc1ccc(C(=O)O)cc1 | 1 | -2 | -4 | 2 | -1 | 36* | 53* | 16*
CN(C1CCCC1)C1CCN(C(=O)CNC(=O)/C=C/c2ccccc2)CC1 | -1 | 0 | -4 | -2 | 4 | 8 | x | x
COc1ccccc1Cc1c(-c2ccccc2)nc2c(C)cc(Br)cn12 | -1 | 1 | 1 | 1 | 14 | 18 | x | x
CCOC(=O)N1C(=O)C[C@](Sc2ccc(OC)cc2)(C(=O)N2CCN(c3ncccn3)CC2)[C@H]1c1ccc(OC)cc1 | -1 | x | 2 | x | 0 | 10 | x | x
Cc1ccc(-c2nnc(SCC(C)C)n2C)cc1 | 1 | 3 | -7 | -2 | -1 | -7 | x | x
CC(/C=C1\SC(=S)N(C(C(=O)O)C(C)C)C1=O)=C\c1ccccc1 (configuration not stated) | 0 | 0 | -4 | 6 | -1 | 72* | 75* | 31* | dCAG dye DR=i
CCOc1ccc(-c2cccc(NS(=O)(=O)c3cccc([N+](=O)[O-])c3)c2)nn1 | -6 | 1 | -2 | 0 | 1 | 21 | x | x
O=C(COC(=O)C1CC(=O)N(Cc2ccco2)C1)Nc1nc(-c2ccc(F)cc2)cs1 (configuration not stated) | -9 | -2 | 2 | 0 | 0 | 10 | x | x
Cc1csc(NC(=O)Nc2cccc(Cl)c2)n1 | -5 | -1 | 2 | -9 | 0 | 46* | 11 | 16*
Cc1cccc(C)c1NC(=O)Cn1c(=O)c2cccn2c2ccccc21 | -1 | 7 | 3 | -4 | 0 | 6 | x | x
COc1cccc2cc(C(=O)C3=C(O)C(=O)N(c4cc(C)on4)C3c3cccs3)oc12 (configuration not stated) | 3 | 4 | -6 | -13 | -2 | 44* | 62* | 27*
COc1ccc(S[C@]2(C(=O)N3CCN(c4ncccn4)CC3)CC(=O)N(C(=O)c3ccccc3)[C@@H]2c2ccc(OC)cc2)cc1 | 0 | x | -1 | x | -1 | 15 | x | x
COc1cc(/C=N/NC(=O)c2ccccc2O)ccc1OCC(=O)Nc1ccccc1 | 2 | -1 | 1 | 0 | -2 | 9 | x | x
Cc1c(NC(=O)C(C)Oc2ccccc2F)c(=O)n(-c2ccccc2)n1C (configuration not stated) | -3 | 0 | 2 | 1 | 2 | -1 | x | x
O=C(Nc1nnc(SCc2ccccc2)s1)c1cccc([N+](=O)[O-])c1 | 1 | 0 | 6 | 2 | 0 | 36* | 23 | 6.0*
Cc1sc2nc(SCC(=O)OC(C)C)n(C)c(=O)c2c1C | 0 | -1 | -2 | 1 | 2 | -1 | x | x
CC(O)Cn1c(N2CCCC2)nc2c1c(=O)n(C)c(=O)n2C (configuration not stated) | 1 | 0 | 8 | -6 | 4 | -6 | x | x
COc1cc2c(cc1OC)C(c1ccccc1)N(Cc1ccc(S(=O)(=O)NC(=O)c3ccco3)cc1)CC2 (configuration not stated) | 4 | 1 | 4 | x | 16 | 40* | 39* | 11*
CC(/C=C/c1ccc(N(C)C)cc1)=N/N=C1/NC(=O)CC(C(=O)Nc2ccc(Cl)cc2)S1 (configuration not stated) | -2 | -2 | 1 | -31 | -3 | 41* | 41* | 14*
CCc1ccc(N2CC(C(=O)N3CCN(S(=O)(=O)c4cccc(F)c4)CC3)CC2=O)cc1 (configuration not stated) | 0 | 0 | 5 | -2 | 1 | -1 | x | x
COc1ccc(NS(=O)(=O)c2ccc(NC(=S)NC(=O)/C=C/c3ccccc3)cc2)nn1 | -1 | 0 | -4 | 2 | -3 | 40* | 51* | 17*
COc1ccc(-c2nc3cc(C)c(Br)c(C)n3c2Cc2ccsc2)cc1OC | 0 | -1 | 2 | x | 1 | 12 | x | x
CCc1ccc([C@@H]2CC=C(C(=O)O)[C@H](c3ccc(Cl)cc3)N2S(=O)(=O)c2ccc(C)cc2)cc1 | 0 | 0 | 3 | 17 | -2 | 83* | 85* | 54*
SMILES | LEDGF integ inh | PG9 Ab binder | MBD2 DNA inh | DNMT1 block | UHRF1 binding | rCAG RNA binder | rCAG binder conf | dCAG dye counter | others
C[C@@]12CCC=C[C@H]1[C@H](c1ccc3ccccc3c1Br)N(Cc1ccccc1)C2=O | 3 | -2 | 4 | -6 | -2 | -1 | x | x
COc1ccc(N(C(=O)c2ccco2)C(C(=O)NC2CCCC2)c2ccc(N3CCOCC3)cc2)c(OC)c1 (configuration not stated) | -2 | 1 | -3 | -3 | -1 | -4 | x | x
Cc1ccc(-n2ccc(=O)c(C(=O)Nc3ccc(S(=O)(=O)Nc4onc(C)c4C)cc3)n2)cc1 | 0 | 0 | 2 | 1 | -4 | 59* | 46* | 16*
COc1ccc2ccccc2c1C1CC(=O)N2CN(Cc3ccco3)CSC2=C1C#N (configuration not stated) | 6 | 4 | 3 | -27 | -4 | 49* | 26 | 14*
COc1cc(C)c(C(=O)Oc2cc(C)c(C(=O)O)c(O)c2C)c(O)c1C | 2 | 3 | -5 | -30 | 1 | 87* | 84* | 52*
CC(=Cc1ccccc1)C=C1SC(=S)N(CCCC(=O)Nc2ccc(C(=O)O)c(O)c2)C1=O | 2 | -3 | 2 | 71* | 0 | 93* | 92* | 76*
N#CC1=C(S)N(c2ccccc2)C(c2ccc(-c3cc(Cl)ccc3Cl)o2)NC1=O (configuration not stated) | -2 | 2 | 4 | -4 | -2 | 59* | 55* | 18* | dCAG dye DR=5.5*
Cn1c(=O)c(=O)n(C)c2cc([N+](=O)[O-])c([N+](=O)[O-])cc21 | -3 | 0 | 5 | -5 | 5 | -1 | x | x
